In the supplement of paper PMC9477273 one finds maximum fold change data, which are given here for 30 compounds.

Structures are written as SMILES.

The subject of the assay is DRIVER-selected RNA biosensor (aptazyme) pool. Nature of the assay: maximum fold change of ribozyme cleavage across biosensor pool versus no-compound control; higher = stronger biosensor response (ligand inhibits cleavage). To be noted: 10 µM. In a few lines: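 Values are the maximum fold change of cleavage over all biosensors in a CleaveSeq assay, defined as the cleaved:uncleaved read-fraction ratio against a no-compound condition after correction with reference sequences. The 1,730 array-resynthesized ribozyme biosensors were T7-transcribed for 15–30 min at 37°C with 9 mM rNTPs and a single compound at 10 µM final, then reverse-transcribed at 50°C. Read counts came from Illumina sequencing of PCR-barcoded cleaved and uncleaved products.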
Turning to `COc1cccc(C(=O)/C=C2/Nc3ncc(Br)cc3NC2=O)c1`, the maximum fold change stood at 5.23.

With `O=C(CCc1ccccc1)N1CCC(c2ccccc2)C1` (stereo not given), the maximum fold change is 1.79.

As to `Cc1c(CNC2CCCc3ccccc32)c(C(=O)O)c(C)n1Cc1ccc(F)cc1` (stereo not given), the maximum fold change came out at 2.39.

`COc1cc(C(=O)N(Cc2ccccc2F)C2CCS(=O)(=O)C2)cc(OC)c1OC` (stereo not given) showed a maximum fold change of 2.18.

`CCOc1cc2c(cc1OCC)C1C(C(=O)NCc3cccnc3)c3ccccc3C(=O)N1CC2` (stereo not given): the maximum fold change was 4.02.

Take `O=C(NCc1ccc2c(c1)OCO2)c1cc(-c2ccc(Cl)cc2)n[nH]1`: the maximum fold change worked out at 3.13.

`COc1ccc(OC)c(/C=C2/N=C(c3cccc(Cl)c3Cl)OC2=O)c1` registered a maximum fold change of 4.84.

With `COc1ccc(CN2CCN(Cc3csc(C)c3C)CC2)c(OC)c1OC`, the maximum fold change is 2.47.

On to `CC(=O)c1c(C)[nH]c2ccccc2c1=O`, for which the maximum fold change was determined as 2.03.

For `Cc1cc(C)c2c(-n3cccc3)c(C(=O)NCc3ccc4c(c3)OCO4)sc2n1`, the maximum fold change was determined as 5.23.

The compound `CCOC(=O)c1cnc2c(OC)cccc2c1NCCCN(CC)CC` registered a maximum fold change of 6.68.

In the case of `Cc1ccc(-c2noc(CCC(=O)NCc3ccc(F)cc3Cl)n2)cc1`, the maximum fold change was 3.35.

`CCOc1ccccc1-n1cc2c(c1-c1cccc(C)c1)c(=O)n(C)c(=O)n2C`: the maximum fold change was 1.83.

The compound `Cc1c(C(=O)Nc2ccncc2)sc2nc(-c3ccccc3)cn12` gave a maximum fold change of 3.12.

Take `CCN1CCN(C(=O)c2ccc(Cn3c(SCc4ccccc4F)nc4ccncc43)cc2)CC1`: the maximum fold change came out at 2.65.

The compound `Cc1oc(-c2ccccc2F)nc1CS(=O)(=O)CC(=O)N1CCC(Cc2ccccc2)CC1` displayed a maximum fold change of 4.04.

As to `CCOc1ccc(/C=C2\SC(N3CC(C)OC(C)C3)=NC2=O)cc1` (stereo not given), the maximum fold change was 2.08.

For the compound `C=Cc1ccc(Cn2c(C(=O)O)c(CNCC3CCCO3)c3ccc(C)cc32)cc1` (stereo not given), the maximum fold change is 2.75.

With `COc1ccc(S(=O)(=O)Nc2cccnc2)cc1`, the maximum fold change is 2.43.

As to `CC(C)CCNC(=O)Cn1c2c(c(-c3ccccc3Cl)cc1=O)CCC2`, the maximum fold change stood at 2.06.

With `CCOC(=O)c1cnc2c(C)c(Cl)ccc2c1NCCCN1CCOCC1`, the maximum fold change stood at 12.1.

`Cc1ccc2nc(/C(C#N)=C\c3ccc[nH]3)[nH]c2c1` registered a maximum fold change of 4.98.

For the compound `Cc1ccc(S(=O)(=O)NC(CC(=O)O)c2cccs2)cc1` (stereo not given), the maximum fold change came out at 2.72.

Regarding `CCCN(CCC)CCCNS(=O)(=O)c1ccc(OCC)c2ncccc12`, the maximum fold change is 2.96.

Turning to `Cc1ccc(C)c(Cn2c(C)c(CNCc3ccc(Cl)cc3)c(C(=O)O)c2C)c1`, the maximum fold change turned out to be 2.54.

Take `COc1ccc(C2=NN(CCC(=O)N3CCCCC3)C(=O)CC2)cc1`: the maximum fold change stood at 4.11.

In turn, `COc1ccc(cc1C1=N/C(=CNc2ccccn2)/C(=O)O1)Cl` had a maximum fold change of 6.85.

Regarding `CN1C(=O)c2ccccc2C(C(=O)O)C1c1c[nH]c2ccccc12` (stereo not given), the maximum fold change stood at 2.39.

Consider `CCCOc1ccc(C2c3c(oc4ccccc4c3=O)C(=O)N2c2nccs2)cc1` (stereo not given), for which the maximum fold change was found to be 8.73.

Compound `Cc1cc(C)c(Cn2c(C)c(CNCc3cccc(Cl)c3)c(C(=O)O)c2C)c(C)c1` had a maximum fold change of 1.74.
